Assay results as given in PubChem BioAssay AID1159580 (chemical genetic matrix, 2015).
The whole screen tested about 5,500 compounds, of which about 2,000 (36%) were called active. Roughly 18% stayed inconclusive and do not appear here. Rule as the data show it: active = normalized growth mostly below about 0.91 (no sharp cut-off); inconclusive = no clear call, values can overlap the other calls; inactive = mostly above about 0.92. The list shows a part of the results.

Experiment: chemical genetic growth profiling, strain panel (AID 1159580);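 also: tested at 20 µM; growth read once vehicle control cultures reached saturation at 30 °C; 1 = growth at the plate median or of vehicle wells; lower values mean less growth of the strain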
Conditions: S. cerevisiae deletion strains, growth OD

Measured: normalized growth

CC(C)c1c(O)ccc2c1CCC1[C@@](C)(C=O)CCC[C@]21C (stereo partly specified)
active: locus YKL085W, strain MDH1 (second series), hits give low values 0.583 | locus YKL085W, strain MDH1, hits give low values 0.583 | locus YKL190W, strain CNB1, hits give low values 0.154 | locus YKR001C, strain vps1, hits give low values 0.0888 | locus YLL026W, hits give low values 0.79 | locus YLL041C, strain sdh2, hits give low values 0.895 | locus YLR027C, strain aat2, hits give low values 0.653 | locus YLR039C, strain RIC1, hits give low values 0.148 | locus YLR058C, strain SHM2, hits give low values 0.352 | locus YLR102C, strain apc9, hits give low values 0.432 | locus YLR113W, strain HOG1, hits give low values 0.782 | locus YLR221C, strain rsa3, hits give low values 0.692 | locus YLR258W, strain gsy2, hits give low values 0.768 | locus YLR262C, strain YPT6 (second series), hits give low values 0.255 | locus YLR262C, strain YPT6, hits give low values 0.219 | locus YLR268W, strain sec22, hits give low values 0.411 | locus YLR320W, strain mms22, hits give low values 0.62 | locus YLR330W, strain CHS5, hits give low values 0.228 | locus YLR342W, strain FKS1 (second series), hits give low values 0.208 | locus YLR342W, strain FKS1, hits give low values 0.774 | locus YLR371W, strain rom2, hits give low values 0.317 | locus YLR418C, strain cdc73, hits give low values 0.137 | locus YML016C, strain PPZ1, hits give low values 0.8 | locus YML032C, strain rad52, hits give low values 0.467 | locus YML120C, strain ndi1, hits give low values 0.465 | locus YML124C, strain tub3, hits give low values 0.507 | locus YMR078C, strain ctf18, hits give low values 0.422 | locus YMR205C, strain PFK2, hits give low values 0.617 | locus YMR223W, strain ubp8, hits give low values 0.429 | locus YMR307W, strain GAS1, hits give low values 0.306 | locus YNL067W, strain RPL9B, hits give low values 0.583 | locus YNL071W, strain lat1, hits give low values 0.424 | locus YNL233W, strain BNI4, hits give low values 0.172 | locus YNL250W, strain rad50, hits give low values 0.868 | locus YNL271C, strain bni1, hits give low values 0.875 | locus YNL298W, strain CLA4, hits give low values 0.847 | locus YNL307C, strain MCK1, hits give low values 0.0743 | locus YNL322C, strain KRE1, hits give low values 0.333 | locus YNR052C, strain pop2, hits give low values 0.53 | locus YOL006C, strain TOP1, hits give low values 0.396 | locus YOL147C, strain pex11, hits give low values 0.205 | locus YOR001W, strain rrp6, hits give low values 0.857 | locus YOR061W, strain CKA2, hits give low values 0.689 | locus YOR069W, strain VPS5, hits give low values 0.668 | locus YOR070C, strain gyp1, hits give low values 0.598 | locus YOR083W, strain WHI5, hits give low values 0.822 | locus YOR106W, strain vam3, hits give low values 0.563 | locus YOR136W, strain idh2, hits give low values 0.559 | locus YOR144C, strain elg1, hits give low values 0.48 | locus YOR184W, strain ser1, hits give low values 0.153 | locus YOR231W, strain MKK1, hits give low values 0.784 | locus YOR265W, strain rbl2, hits give low values 0.88 | locus YOR270C, strain vph1, hits give low values 0.739 | locus YOR316C, strain cot1, hits give low values 0.49 | locus YPL051W, strain arl3, hits give low values 0.769 | locus YPL055C, strain LGE1, hits give low values 0.147 | locus YPL240C, strain hsp82, hits give low values 0.626 | locus YPL241C, strain CIN2, hits give low values 0.487 | locus YPL256C, strain CLN2, hits give low values 0.814 | locus YPR119W, strain clb2, hits give low values 0.305 | locus YPR163C, strain tif3, hits give low values 0.345 | locus YPR167C, strain met16, hits give low values 0.314 | strain wtn01, hits give low values 0.304
inactive: locus YKL068W, hits give low values 0.969 | locus YKL160W, strain elf1, hits give low values 0.915 | locus YKR026C, strain gcn3, hits give low values 1 | locus YKR091W, strain srl3, hits give low values 1.01 | locus YLL001W, strain dnm1, hits give low values 0.964 | locus YLR357W, strain rsc2, hits give low values 1.11 | locus YLR370C, strain arc18, hits give low values 1.01 | locus YLR384C, strain iki3, hits give low values 1.02 | locus YMR058W, strain fet3, hits give low values 0.991 | locus YMR125W, strain sto1, hits give low values 1.01 | locus YMR129W, hits give low values 0.972 | locus YMR231W, strain pep5, hits give low values 1.04 | locus YNL183C, strain NPR1, hits give low values 0.83 | locus YNL209W, strain ssb2, hits give low values 0.959 | locus YNL248C, strain rpa49, hits give low values 1.04 | locus YNL322C, strain KRE1 (second series), hits give low values 1.02 | locus YNR049C, strain mso1, hits give low values 1.01 | locus YOL012C, strain htz1 1.05 | locus YOR080W, strain dia2, hits give low values 0.996 | locus YOR290C, strain snf2, hits give low values 0.909 | locus YPL078C, strain atp4, hits give low values 0.996 | locus YPL106C, strain sse1, hits give low values 0.94 | locus YPR141C, strain kar3, hits give low values 0.999
